# PINK1 modulator = modulators of PINK1 expression. PINK1 immunofluorescence, high-content cytometry, 24 h. Potency, µM (series often up to 76.6 µM), without a hit: at the highest dose activation (PINK1 increase), most hits filed as activators. 410,000 tested, 0.2% active; active means well fitted activation curve with a large enough effect; inconclusive means small, poorly fitted or top-dose-only effect; cell line not stated here; further: % of control where 0% means no effect; nearly all actives have a fitted effect of over 65% in size
#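 Measures PINK1 amount and localization on or inside mitochondria by immunofluorescence. Stable cells get compounds at 5 concentrations for 24 hours before fixation and staining; CCCP controls included.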
# SW480 rereplic = induces DNA re-replication in SW480 colon adenocarcinoma cells; SW480 DNA re-replication, Hoechst DNA content imaging, 48 h; Potency, µM (doses to about 46.1 µM), inactives show at the highest dose re-replication activation, usual class: activators; 340,000 tested, 1.8% active; AID 624297; further: % of control where 0% means no effect; nearly all actives have a fitted effect of over 55% in size
#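 SW480 cells exposed to compounds for 48 hr at 37 C, 5% CO2, then Hoechst-stained 40 min. Nuclear DNA content imaged by fluorescence scanning (405 nm excitation, 500-530 nm emission); re-replication scored as increased high-intensity nuclei.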
# KB-3-1 tox = kills parental KB-3-1 adenocarcinoma cells; KB-3-1 viability, CellTiter-Glo ATP luminescence, 72 h; Potency, µM (doses to about 46.1 µM), actives largely listed as cytotoxic; 400,000 tested, 1.4% active; further: on the % scale 0 is the no-effect control and ±100 the full control effect; nearly all actives have a fitted effect of over 60% in size
#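 Luminescent ATP read-out (CellTiter-Glo) measures survival of drug-naive KB-3-1 cells after 72 h compound exposure at 37 °C. Titration series was screened from lowest to highest concentration, with DMSO vehicle plates as background controls.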
# KB-V1 MDR tox = KB-V1 MDR subline cytotoxicity; KB-V1 MDR cells viability, CellTiter-Glo, 72 h; Potency, µM (titrated, usually from 46.1 µM), actives largely listed as cytotoxic; 400,000 tested, 3.4% active; further: on the % scale 0 is the no-effect control and ±100 the full control effect; nearly all actives have a fitted effect of over 60% in size
#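 Luminescent ATP read-out (CellTiter-Glo, 10 min) measures survival of drug-selected KB-V1 MDR cells after 72 h, 37 degrees C compound exposure. Medium: phenol-red-free DMEM, 10% FBS. Values from fitted concentration-response curves.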
# MCF10A rereplic = DNA re-replication induction in MCF 10a cells; MCF 10A DNA re-replication, Hoechst nuclear intensity, 48 h; Potency, µM (top dose mostly 46.1 µM), for the others: at the top dose activity, positive = re-replication, hits mostly activators; 350,000 tested, 2.9% active; further: % of control where 0% means no effect; nearly all actives have a fitted effect of over 50% in size
# Numbers without * were called inactive; i = inactive; ? = inconclusive; nt = not tested or not shown; ! = not active in a repeat; [ ] = another dose, or the depositor's remark. Most compounds without a hit are left out; they make up all but 6.7% or so of the library. Unless noted, the call rests on the fitted dose curve; in most records, active means well fitted curve in the direction sought with a large enough effect; inconclusive means small, poorly fitted or top-dose-only effect, or another doubt; inactive means no such curve, though single readings can be large; an effect the other way counts as inactive or inconclusive. Potency means the concentration at half of the fitted maximal effect.
SMILES,PINK1 modulator,SW480 rereplic,KB-3-1 tox,KB-V1 MDR tox,MCF10A rereplic
N#Cc1ccc(CN2CC[C@@]3(CCCNC3)C2)cc1,0%,nt,nt,nt,nt
O=C(CNC(=O)OCc1ccccc1)Nc1ccc(Br)cc1C(=O)c1ccccc1Cl,-2%,7%,?,8.2µM*,27%
C#CC(C)(O)CC (stereo unspecified),nt,0%,nt,nt,11%
Cc1cccc(-n2c(/C=C/c3cn(C)c4ccccc34)nc3ccccc3c2=O)c1,1%,nt,i,i,nt
O=C(COc1ccccc1)N1CCN(Cc2c[nH]c3ccccc23)CC1,-1%,-1%,i,i,1%
Cc1oc(-c2cccs2)nc1CSCC(=O)N1CCC2(CC1)OCCO2,1%,-9%,i,10µM*,-8%
Cc1nc2ccccc2c(=O)n1/N=C/c1cc(Br)cc(Br)c1O,3%,7.3µM*,i,i,27%
O=C(CO)C(O)C(O)C(O)CO (stereo unspecified),1%,?,i,i,-9%
NC(=O)c1sc2nc3c(c(-c4cccs4)c2c1N)CCCC3,nt,-422%,nt,nt,?
CCC(=O)O[C@@](Cc1ccccc1)(c1ccccc1)[C@@H](C)CN(C)C,nt,1%[20.6 µM],nt,nt,-3%[20.6 µM]
O=C(c1ccc(Cl)cc1)C1CCCN(Cc2ccc3ncccc3c2)C1 (stereo unspecified),1%,-2%,?,4.1µM*,?
Cc1ccc(NP(=O)(Oc2ccccc2F)Oc2ccccc2F)cc1,-2%[38.3 µM],?,i,?,18µM*
N#Cc1cc(NC(=O)c2ccc(Cl)cc2)ccc1Sc1ccccc1,25µM*,nt,?,i,nt
Cc1cccc(C)c1-n1nnnc1C(c1ccccc1OC(F)(F)F)N1CCC(n2c(=O)[nH]c3ccccc32)CC1 (stereo unspecified),2%,nt,23µM*,i,nt
Nc1c(C(=O)OCc2ccccc2)c2nc3ccccc3nc2n1Cc1cccs1,0%[38.3 µM],15µM*,i,5.2µM*,6.5µM*
CN1C[C@H](C(=O)N[C@]2(C)O[C@@]3(O)[C@@H]4CCCN4C(=O)[C@H](Cc4ccccc4)N3C2=O)CC2c3cccc4[nH]cc(c34)C[C@H]21 (stereo partly specified),2%,0.35µM*!,i,i,?
COc1cc(CC2C(=O)N(C)C(=O)N(C)C2=O)ccc1OCc1ccccc1,-2%[38.3 µM],?,i,?,5.2µM*
O=C(NCc1ccccc1)c1cccn(Cc2ccccc2)c1=O,1%,0%,i,i,13%
CCOC(=O)[C@]12Cc3cc(OC)ccc3[C@H]1N(C)C(=O)c1ccccc12,1%,nt,?,?,nt
O=C(CCN1CC2CCC(CC2)C1)c1cccs1,-5%,?,i,i,10µM*
O=C1CC2OCC=C3CN4CCC56c7ccccc7N1C5[C@H]2[C@H]3C[C@H]46 (stereo partly specified) (tested in a mixture with another compound),nt,-5%,nt,nt,nt
C[n+]1c(-c2ccccc2)c2cc(N)ccc2c2ccc(N)cc21,-1%,-97%,2.9µM*,i,-26%
CCOC(=O)[C@]12Cc3cc(C)ccc3[C@H]1N(C)C(=O)c1cc(OC)ccc12,0%,nt,7.3µM*,i,nt
CCCC(C)C1(CC)C(=O)N=C(S)NC1=O (stereo unspecified),2%,nt,nt,nt,nt
O=C1CN=C(c2cc([N+](=O)[O-])ccc2Cl)c2cc([N+](=O)[O-])ccc2N1,1%,1.6µM*,i,i,?
SMILES,PINK1 modulator,SW480 rereplic,KB-3-1 tox,KB-V1 MDR tox,MCF10A rereplic
COc1ccc(-c2nc(CSCC(=O)N3CCC4(CC3)OCCO4)c(C)o2)cc1OC,1%,7%,i,?,4%
CCOC(=O)[C@]12Cc3cc4ccccc4cc3[C@H]1N(Cc1ccccc1)C(=O)c1cc(OC)ccc12,-1%,nt,5.8µM*,16µM*,nt
O=C1/C(=C/c2ccccc2)C[C@@]2(O)[C@H]3Cc4ccc(O)c5c4[C@@]2(CCN3CC2CC2)C1O5 (stereo partly specified),1%,?,?,7.3µM*,4.6µM*
CCOC(=O)[C@]12Cc3cc(OC)c(OC)cc3[C@H]1N(Cc1ccccc1)C(=O)c1ccccc12,0%,-4%,i,?,11%
COc1ccc(-c2noc(=O)n2Cc2cc(C)ccc2C)cc1,4%,?,?,?,16µM*
COCC(C)N(C(=O)CCl)c1c(C)csc1C (stereo unspecified),nt,-1%,nt,nt,1%
CCOc1ccc2nc(N(CCN(CC)CC)C(=O)c3ccc([N+](=O)[O-])cc3)sc2c1,0%,?,i,i,?
CC1CC(C)CC(C)C(O)C(C#N)=CC=CCC(C2CCCC2C(=O)O)OC(=O)CC(O)C(C)C1 (stereo unspecified),-6%,?,1.2µM*,6.5µM*,0.13µM*
O=c1[nH]c2ccccc2n1C1CCN(C(c2cccs2)c2nnnn2-c2ccc3c(c2)OCCO3)CC1 (stereo unspecified),-1%,nt,?,?,nt
CC(=O)O[C@@]12CO[C@@H]1C[C@@H](O)[C@@]1(C)C(=O)[C@H](O)C3=C(C)[C@@H](OC(=O)[C@H](O)[C@@H](NC(=O)c4ccccc4)c4ccccc4)C[C@@](O)([C@@H](OC(=O)c4ccccc4)C12)C3(C)C (stereo partly specified),5%,8.2µM*,0.01µM*,i,?
CCC(C)NC(=O)c1c(N)n(CCCOC)c2nc3ccccc3nc12 (stereo unspecified),1%,7.3µM*,i,8.2µM*,4.1µM*
CN1CCc2c(C#N)c(Cl)nc(Cl)c2C1,4%,2.3µM*,i,?,?
CC(=O)OCC1=C(C(=O)O)N2C(=O)[C@@H](N)[C@@H]2SC1,nt,-7%[20.6 µM],nt,nt,2%[20.6 µM]
N#Cc1cc2c(nc1SCC(=O)Nc1ccc(F)c(Cl)c1)C1CCN2CC1,-1%,nt,i,15µM*,nt
NCC(=O)c1ccc(Br)cc1,nt,nt,i,i,nt
Cc1noc(C)c1C(=O)N1CCC2(CC1)Oc1ccc(F)cc1C(=O)C21CC(c2ccc(Cl)cc2)=NO1 (stereo unspecified),-1%,?,i,i,4%
COc1ccc(-c2nc3ccc(C(=O)N4CCC5(CC4)OCCO5)cc3nc2-c2ccc(OC)cc2)cc1,-2%,23µM*,i,i,?
Cc1ccc(-n2c(/C=C/c3ccc(Br)s3)nc3ccccc3c2=O)cc1C,1%,nt,nt,nt,nt
CC(C)C[C@H]1CN(CCCC[C@H]2CNC(=O)C(=O)N2CCC2CCCCC2)C(=O)C(=O)N1CCC1CCCCC1,?,nt,?,i,nt
CN1C[C@H](C(=O)N[C@]2(C)O[C@@]3(O)C4CCCN4C(=O)[C@H](Cc4ccccc4)N3C2=O)C[C@@H]2c3cccc4[nH]cc(c34)C[C@H]21 (stereo partly specified),nt,1%[4.21 µM],nt,nt,4%
CCOc1ccc(-n2c(-c3ccoc3)nc3ccccc3c2=O)cc1,1%[38.3 µM],5%,i,i,-9%
CCN(CC)C(=O)c1ccc2c(c1)C1C(Cl)C(Sc3ccccc3[N+](=O)[O-])CC1C(C(=O)O)N2 (stereo unspecified),1%,-1%,2.6µM*,i,1%
CC1(C)[C@@H](C=C(Cl)Cl)[C@@H]1C(=O)OCc1c(F)c(F)cc(F)c1F,nt,0%,nt,nt,2%
CC1=CC(=C2C(=O)NC(=O)NC2=O)C=C(C(F)(F)F)N1Cc1ccccc1,2%,12%,?,i,6%
C=C1CC2C(CC[C@]3(C)C(=O)CCC23)[C@]2(C)C=CC(=O)C=C12 (stereo partly specified),1%,12%,nt,nt,21%
COC(=O)C1=C(c2ccc(F)cc2F)C[C@@H]2CC[C@H]1N2C(=O)N1CCC(O)(c2ccc(Cl)cc2)CC1,?,-1%,?,i,7.3µM*

# Screening data from PubChem BioAssay.
